PME-1 primary: PME-1 inhibitors via competitive probe labeling, primary screen, biochemical, fluorescence polarization, FP-Rh probe, HTS | Protein phosphatase methylesterase 1 (Homo sapiens), Q9Y570 | recombinant PME-1 | inhibition, % at 5.9 µM | actives 0.53% (n = 320,000);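 active = inhibition above the campaign mean of all compounds plus 3 SD, cut at about 26% in these data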;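 note: competitive labeling of PME-1 active site by serine hydrolase directed probe; 0% = PME-1 with DMSO and 100% = wells lacking PME-1 enzyme; inhibitors block probe labeling so polarization falls and inhibition rises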
Target sequence (Q9Y570 whole entry, looked up): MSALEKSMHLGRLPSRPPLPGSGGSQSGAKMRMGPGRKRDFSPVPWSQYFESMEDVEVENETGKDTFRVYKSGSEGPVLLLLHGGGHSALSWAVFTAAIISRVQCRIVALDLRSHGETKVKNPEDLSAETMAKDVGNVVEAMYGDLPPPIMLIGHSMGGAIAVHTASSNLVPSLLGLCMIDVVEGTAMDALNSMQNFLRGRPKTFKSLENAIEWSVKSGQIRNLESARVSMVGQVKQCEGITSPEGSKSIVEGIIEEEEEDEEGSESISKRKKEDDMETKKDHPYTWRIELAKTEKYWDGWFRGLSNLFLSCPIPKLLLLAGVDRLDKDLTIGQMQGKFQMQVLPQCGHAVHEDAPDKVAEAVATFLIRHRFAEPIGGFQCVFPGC
LYPLA1 counter: LYPLA1 inhibitors, primary screen, counter-screen for PME1 inhibitor project, biochemical, fluorescence polarization, FP-Rh probe ABPP; recombinant LYPLA1; inhibition, % at 5.9 µM; actives 0.16% (n = 320,000); Acyl-protein thioesterase 1 (Homo sapiens), O75608;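 active = inhibition above the mean of all tested compounds plus 3 SD, set per campaign, cut at about 14% in these data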;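 note: inhibitors block serine hydrolase probe labeling of LYPLA1 so polarization falls; 0% = enzyme with DMSO and 100% = wells lacking LYPLA1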
Fam108B counter: mouse Fam108B serine hydrolase inhibitors, primary screen, counter-screen for RBBP9 inhibitor project, biochemical, fluorescence polarization. inhibition, % at 9.51 µM. actives 0.33% (n = 300,000). recombinant Fam108B, FP-Rh probe fluorescence polarization;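 active = inhibition above the screen mean inhibition plus 3 SD, computed separately per campaign, cut at about 18% in these data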;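 note: inhibitors lower polarization as less probe binds the enzyme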
PAD4 inh: human PAD4 inhibitors, primary screen, biochemical, fluorescence polarization, 1536-well format; Protein-arginine deiminase type-4 (Homo sapiens), Q9UM07; recombinant PAD4, RCA probe fluorescence polarization; inhibition, % at 6.36 µM; actives 0.41% (n = 330,000); AID 485272, 2010;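 active = percent inhibition above a cutoff equal to the mean of all tested compounds plus 3 SD, cut at about 15% in these data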;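 note: 0% = PAD4 with RCA probe and DMSO and 100% = probe without PAD4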
GSTO1 counter: inhibitors of recombinant GSTO1, primary screen, counter-screen for RBBP9 inhibitor project, biochemical, fluorescence polarization; activity-based probe fluorescence polarization; inhibition, % at 5.96 µM; actives 1.1% (n = 300,000);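 active = inhibition above the campaign mean inhibition plus 3 SD, cut at about 35% in these data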;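 note: 0% = GSTO1-1 with DMSO and 100% = wells lacking GSTO1-1 enzyme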
LYPLA2 inh: LYPLA2 inhibitors, primary screen, counter-screen for PME1 inhibitor project, biochemical, fluorescence polarization, FP-Rh probe ABPP; AID 2177, 2009; Acyl-protein thioesterase 2 (Homo sapiens), O95372; actives 0.38% (n = 320,000); inhibition, % at 5.9 µM; recombinant LYPLA2;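 active = inhibition above the screen-wide mean plus 3 SD, limit set per campaign, cut at about 26% in these data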;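 note: 0% = LYPLA2 with DMSO and 100% = wells lacking LYPLA2 enzyme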
Target sequence (O95372 whole entry, looked up): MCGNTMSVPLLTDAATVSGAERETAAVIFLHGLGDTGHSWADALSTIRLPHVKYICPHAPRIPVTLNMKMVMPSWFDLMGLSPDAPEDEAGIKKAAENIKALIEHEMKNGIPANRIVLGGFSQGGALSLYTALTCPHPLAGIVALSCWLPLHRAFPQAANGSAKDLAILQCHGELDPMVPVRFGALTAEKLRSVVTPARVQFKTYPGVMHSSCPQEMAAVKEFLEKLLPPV
Fam108b inh conf: mouse Fam108b serine hydrolase inhibitors, confirmation, counter-screen for RBBP9 inhibitor project, biochemical, fluorescence polarization, triplicate | shares compounds with Fam108B counter | recombinant Fam108b, FP-Rh probe fluorescence polarization | inhibition, % at 9.51 µM | actives 44% (n = 930) | AID 1978, 2009;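 active = inhibition above a limit from the primary screen, the mean over all compounds plus 3 SD, cut at about 19% in these data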;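 note: 0% = median of active Fam108b wells and 100% = catalytically dead S170A mutant; inhibitors free the probe so polarization falls as inhibition rises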
Fam108b inh: inhibition of mouse Fam108b by HTS hits, late-stage follow-up, biochemical, gel-based ABPP, soluble recombinant form; shares compounds with Fam108B counter; fluorophosphonate probe; inhibition, % at 20 µM; actives 44% (n = 260); in the data active = inhibition above about 40%
* marks the source's active call; other numbers are inactive results; nt = no result given. In the library only some 1.8% were active in any assay of this set; here they are far more common.

SMILES | PME-1 primary | LYPLA1 counter | Fam108B counter | PAD4 inh | GSTO1 counter | LYPLA2 inh | Fam108b inh conf | others
O=C(COC(=O)/C=C/c1cccs1)Nc1nc(-c2cccc(Br)c2)cs1 | 44* | -3 | 21* | -5 | -12 | 14 | 5
O=C(O)C1Nc2c(Cl)cc(Cl)cc2C2C=CCC12 (centres undefined) | -6 | 2 | 33* | -4 | 34 | 18 | 24*
O=C(NCc1ccccc1)c1sc(=S)n2c1[nH]c(=O)c1ccccc12 | 11 | -3 | 40* | -5 | -71 | 5 | 55* | Fam108b inh=0
Cc1nc(N/N=C/c2ccc(O)cc2O)cc(N2CCOCC2)n1 | 4 | 9 | 3 | 0 | 7 | 4 | nt
N=C1/C(=C\c2ccc(-c3cccc(C(=O)O)c3)o2)C(=O)N=C2SC=C(c3ccccc3)N12 | 3 | -12 | 24* | -18 | -43 | -5 | 3
CSC[C@@H]1NC(=S)N(c2ccc(C)cc2)C1=O | 60* | 10 | 31* | -14 | 15 | 20 | 50* | Fam108b inh=40*
CCOC(=O)N1CCN(S(=O)(=O)c2ccc(OC)c(Br)c2)CC1 | 4 | 1 | 4 | 3 | 2 | 4 | nt
CC(C)(C)c1nnc2sc(SCC(=O)N3CCCCC3)nn2c1=O | nt | nt | nt | 9 | nt | nt | nt
Nc1nn2c(-c3ccccc3)cc(=O)[nH]c2c1N=Nc1ccc(O)cc1 | 17 | -7 | 21* | -11 | 21 | -9 | 17
Cc1ccc2[nH]c(C)c(/C=N/Nc3nc4ccccc4s3)c2c1 | 58* | 0 | 27* | 2 | -25 | -4 | 3
Cc1ccc(NC(=O)CCNC(=O)c2ccc(Cl)cc2)nc1 | -3 | -4 | -4 | 3 | 4 | -9 | nt
COc1ccc(/C=C2\SC(=S)N(CC(=O)OCC(=O)Nc3cc(Cl)cc(Cl)c3)C2=O)cc1 | 2 | -5 | 27* | 5 | -2 | -3 | 78* | Fam108b inh=85*
O=C(Cn1cnc2c(NC(=O)OCc3ccccc3)ncnc21)NCc1ccccn1 | -8 | 0 | nt | 2 | nt | 2 | nt
Cc1ccc(-c2csc3nc(C(C)C)oc(=O)c23)c(C)c1 | -1 | -1 | 67* | -10 | -6 | -2 | 66* | Fam108b inh=50*
COc1cc(/C=C/C(=O)c2ccc3c(c2)OCCO3)cc(Br)c1OCC(=O)N(C)C | 3 | 0 | 0 | -1 | -16 | -1 | nt
CC1=NN(c2ccccc2)C(=O)/C1=C\c1sccc1C | 0 | 0 | 3 | -8 | 22 | 2 | nt
CCOc1cccc(/C=N/NC(=O)c2cc(-c3cccn3C)n[nH]2)c1O | -2 | -28 | 22* | -6 | -10 | -19 | 9
C=C(C)Cn1c(SCC(=O)N/N=C/c2c(O)ccc3ccccc23)nc2ccccc2c1=O | -10 | -4 | 29* | -5 | 15 | -8 | -15
O=C(Nc1c2c(nn1-c1cccc(Cl)c1)CS(=O)(=O)C2)c1ccco1 | 2 | 4 | 1 | -5 | -4 | 5 | nt
COCCn1cnc2c1c(=O)n(CC(=O)OCC#N)c(=O)n2Cc1ccccc1 | -1 | -2 | 0 | -6 | -1 | 2 | nt
C=CC(C)(C)O[C@@H]1O[C@H](CO)[C@@H](O)[C@H](O)[C@H]1O | -4 | 5 | nt | 0 | nt | 3 | nt
O=C(c1cc2ncc(Br)cn2n1)N1CCN(C(=O)c2ccco2)CC1 | 1 | -3 | 19* | -1 | 5 | -1 | -7
COC(=O)c1cc(S(=O)(=O)N2CCOCC2)c(Cl)cc1N1CCOCC1 | -1 | 0 | -2 | -4 | 2 | 1 | nt
Cc1cc(NC(=O)c2ccccc2)n(-c2nc3ccccc3[nH]2)n1 | -4 | -3 | -3 | -5 | -5 | -9 | nt
Cc1ccc(C(C)C)c(OCc2ccc(C(=O)N/N=C/c3cccc(O)c3O)cc2)c1 | 49* | -23 | 28* | -4 | -32 | 2 | 10
SMILES | PME-1 primary | LYPLA1 counter | Fam108B counter | PAD4 inh | GSTO1 counter | LYPLA2 inh | Fam108b inh conf | others
CSc1ccc(C2NC(=O)c3ccccc3N2)cc1 (centres undefined) | 6 | 0 | -1 | -2 | -3 | 6 | nt
N#CC1=C(N)SC(N)=C(C#N)C1c1ccoc1 | -7 | -6 | 26* | 13 | 23 | -5 | -25
Cc1cccc(CN2CCN(CCCc3ccccc3)CC2)c1 | 2 | 7 | 3 | -2 | 7 | 13 | nt
Cc1nn(-c2ccccc2)c(N2CCCC2)c1/C=N/NC(=O)c1cc2ccccc2cc1O | 38* | -10 | 27* | 3 | -3 | 1 | 9
C=C1CCC[C@]2(C)C[C@H]3OC(=O)C(CN(Cc4ccc(OC)c(OC)c4)CC(C)O)[C@H]3CC12 (some centres undefined) | -6 | -2 | -6 | 3 | -4 | 2 | nt
Brc1csc(C=NNc2nc3ccccc3s2)c1 | nt | nt | nt | nt | nt | nt | nt | Fam108b inh=70*
COC(=O)CC(CP(=O)(O)CN(C)C=O)C(=O)OC (centres undefined) | -6 | 4 | 1 | -5 | 6 | 0 | nt
CS(=O)(=O)c1ccc2nc(N)sc2c1 | -2 | 1 | 0 | -2 | 1 | 2 | nt
COc1ccc(OC)c(NC(=O)CCN2CCN(C/C=C/c3ccccc3)CC2)c1 | 2 | 1 | 0 | -1 | 1 | -2 | nt
COc1cc(OC)cc(C(=O)Oc2ccc(/C=N/Nc3nc4ccccc4s3)cc2OC)c1 | 31* | -4 | 26* | -3 | 0 | -1 | 12
CCN1CCc2c(sc(NC(=O)Nc3ccc(Cl)c(Cl)c3)c2C(N)=O)C1 | 57* | 14 | 32* | -6 | -11 | 14 | 4
Cc1ccc(C)c(CNc2ccc(S(=O)(=O)N3CCCCC3)cc2)c1 | -1 | -3 | nt | -4 | nt | -8 | nt
COc1ccc(Cl)cc1Nc1nc(-c2sc(NC(=O)c3ccccc3)nc2C)cs1 | 16 | -14 | 1 | -10 | -1 | -16 | nt
COc1ccc(NC(=O)c2cccc(N3C(=O)c4ccc(C(=O)Nc5ccc(OC)c(O)c5)cc4C3=O)c2)cc1O | 20 | 0 | 21* | -1 | 13 | 16 | 26*
Cc1ccc(C(C)C)c(OCc2ccc(C(=O)N/N=C/c3ccc(O)c(O)c3)cc2)c1 | 38* | -12 | 35* | 0 | -25 | 3 | -25
O=C(O)Cc1c[nH]c2ccccc12 | -6 | -3 | -1 | -2 | 2 | 1 | nt
Cc1cc(=O)oc2cc3c(cc12)OCO3 | -5 | -1 | -1 | -5 | 6 | 2 | nt
